Our source for the AC50 and outcome values is PubChem BioAssay (EPA / NIEHS).

Test [1] is described as follows: CCTE_Shafer_MEA_acute_burst_duration_mean: CCTE's Neural Acute Assay for Mean Burst Duration, Shafer Lab (AID 2284014).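 Further: hits are decreases in mean burst duration relative to DMSO controls.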 A digest of the protocol: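 Read-out is the per-well percent change in mean burst duration (first to last spike within a single-electrode burst) between 40-min recordings before and after compound. Cultures were primary rat cortical neurons on MEAs, dosed at 0.03-40 uM on DIV 13 or 15.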

Test [2] is described as follows: CCTE_Shafer_MEA_acute_per_burst_spike_number_mean: CCTE's Neural Acute Assay for Average Number of Spikes Per Burst, Shafer Lab (AID 2284015).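 Further: hits are decreases in mean spikes per burst versus baseline.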 A digest of the protocol:
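Primary rat cortical neurons on 48-well MEA plates, treated on DIV 13 or 15 at 0.03-40 uM. Spontaneous activity recorded 40 min before and 40 min after compound at 37 C; percent change in mean spikes per single-electrode burst per well, fitted in the loss direction versus DMSO.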

Test [3] can be described thus: CCTE_Shafer_MEA_acute_burst_percentage_mean: CCTE's Neural Acute Assay for Percentage of Spikes in a Burst, Shafer Lab (AID 2284017).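 On AC50: curve fitted for loss of signal so potency reflects decreased burst percentage.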 In outline:
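Primary rat cortical neurons on 16-electrode MEA wells; 40 min baseline recorded at DIV 13 or 15, then 40 min after compound (0.03-40 uM) at 37 C. Well-mean fraction of spikes in single-electrode bursts; percent change from baseline, DMSO as negative control.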

Test [4] in a line: CCTE_Shafer_MEA_acute_burst_percentage_std: CCTE's Neural Acute Assay for Standard Deviation of Burst Percentage, Shafer Lab (AID 2284018).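 Further: fitted in the negative direction so actives lower burst percentage SD.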 In outline:
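Value is percent change from baseline in the across-electrode SD of spikes-in-bursts percentage, wells with >/= 10 active electrodes. Acute 40-min exposure to 0.03-40 uM on DIV 13 or 15 rat cortical cultures, recorded at 37 C after 40-min baseline.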

A short description of test [5]: CCTE_Shafer_MEA_acute_per_network_burst_spike_number_mean: CCTE's Neural Acute Assay for Average Number of Spikes in a Network Burst, Shafer Lab (AID 2284019).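 On AC50: curve fitted for loss of signal so actives reduce spikes per network burst.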 A digest of the protocol:
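Read-out is mean spike count per network burst, taken as percent change between a 40-min pre-exposure and a 40-min post-exposure recording per well. Rat primary cortical neurons on MEAs at 37 C, DIV 13 or 15; compounds at 0.03-40 uM.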

A short description of test [6]: CCTE_Shafer_MEA_acute_per_network_burst_spike_number_std: CCTE's Neural Acute Assay for Standard Deviation of Number of Spikes in a Network Burst, Shafer Lab (AID 2284020).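 Further: fitted for decrease in spike-number SD versus DMSO so actives lower it.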 A digest of the protocol: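 Spontaneous network activity of primary rat cortical neurons is recorded extracellularly before and after a 40-min compound exposure (0.03-40 uM) at 37 C. The endpoint is the well's percent change in burst spike-number SD.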

Test [7] in a line: CCTE_Shafer_MEA_acute_per_network_burst_electrodes_number_mean: CCTE's Neural Acute Assay for Mean Number of Electrodes in a Network Burst, Shafer Lab (AID 2284021).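 Further: curves fitted for decreases only so hits reduce electrodes per burst.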 A digest of the protocol:
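Readout: % change in mean electrodes active per network burst, post- vs pre-treatment, each well. Spikes detected at 8x rms noise after 300-5000 Hz band-pass; rat cortical cultures, DIV 13/15, compounds 0.03-40 uM, DMSO baseline.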

A short description of test [8]: CCTE_Shafer_MEA_acute_cross_correlation_area: CCTE's Neural Acute Assay for Area of Cross Correlation, Shafer Lab (AID 2284024).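 Further: area under pooled inter-electrode spike cross-correlation near zero lag as percent change from own baseline; curves fitted for loss of cross-correlation area so actives lower synchrony.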 A digest of the protocol: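 Rat cortical cultures, DIV 13/15, MEA; spikes detected at 8x rms noise (300-5000 Hz band-pass). Compound 0.03-40 uM, ≥3 wells each. Readout: % change in pooled inter-electrode cross-correlation area vs own baseline; DMSO negative control.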

In test [9] the target is Estrogen receptor (Homo sapiens) (UniProt P03372). In words: CCTE_Deisenroth_AIME_96WELL_LUC_Active: CCTE's 96-well Estrogen Receptor Transactivation Assay with AIME metabolic competence (ERTA luciferase; metabolism positive), Deisenroth Lab (AID 2284023; active means hit-call score of the fitted dose curve at least 0.9, where 1 is the maximum). The procedure:
CCTE_Deisenroth_AIME_96WELL (AIME metabolism assay) is a cell-based, single-readout assay that uses VM7Luc4E2, a human mammary gland/breast cell line, with measurements taken at 24 hour after chemical dosing in a 96-well plate.CCTE_Deisenroth_AIME_96WELL_LUC_Active is one of four assay components measured or calculated from the CCTE_Deisenroth_AIME_96WELL assay. It is designed to make measurements of luciferase induction, a form of inducible reporter, as detected with bioluminescence signals by luciferase-coupled ATP quantitation technology.CCTE_Deisenroth_AIME_96WELL_LUC_Active is a component of the CCTE_Deisenroth_AIME_96WELL assay that measures the effect of retroftting the VM7Luc ERTA assay with the Alginate Immobolization of Metabolic Enzymes (AIME) metabolism method. AIME is optimized to impart phase I hepatic metabolism using phenobarbital/beta-naphthoflavone induced hepatic S9 from male Sprague Dawley rats. Parent chemicals are incubated for 2 hours in the AIME assay prior to transfer to the VM7Luc ERTA assay plate. […] This endpoint evaluates reporter induction in metabolism positive mode. […] This assay endpoint, CCTE_Deisenroth_AIME_96WELL_LUC_Active, was analyzed in the positive analysis fitting direction relative to 17beta-estradiol as the positive control in the ERTA assay. […]

Test [10] shares this target. Briefly: CCTE_Deisenroth_AIME_96WELL_LUC_Inactive: CCTE's 96-well Estrogen Receptor Transactivation Assay without AIME metabolic competence (ERTA luciferase; metabolism negative), Deisenroth Lab (AID 2284025; active means hit-call score of the fitted dose curve at least 0.9, where 1 is the maximum). A digest of the protocol:
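VM7Luc4E2 breast cells, luciferase read 24 h after dosing with medium pre-incubated 2 h on alginate-water lids (metabolism negative). 10-point series 0.002–200 uM, single technical replicate, n≥4; fit relative to 17beta-estradiol.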

Inconclusive results are not listed. Active and inactive are the calls of the source. How the source made its calls, unless noted: active means hit-call score of the fitted dose curve at least 0.9, where 1 is the maximum; inactive means score below 0.9.

Chain of Estrogen receptor (Homo sapiens) (P03372 whole entry, looked up): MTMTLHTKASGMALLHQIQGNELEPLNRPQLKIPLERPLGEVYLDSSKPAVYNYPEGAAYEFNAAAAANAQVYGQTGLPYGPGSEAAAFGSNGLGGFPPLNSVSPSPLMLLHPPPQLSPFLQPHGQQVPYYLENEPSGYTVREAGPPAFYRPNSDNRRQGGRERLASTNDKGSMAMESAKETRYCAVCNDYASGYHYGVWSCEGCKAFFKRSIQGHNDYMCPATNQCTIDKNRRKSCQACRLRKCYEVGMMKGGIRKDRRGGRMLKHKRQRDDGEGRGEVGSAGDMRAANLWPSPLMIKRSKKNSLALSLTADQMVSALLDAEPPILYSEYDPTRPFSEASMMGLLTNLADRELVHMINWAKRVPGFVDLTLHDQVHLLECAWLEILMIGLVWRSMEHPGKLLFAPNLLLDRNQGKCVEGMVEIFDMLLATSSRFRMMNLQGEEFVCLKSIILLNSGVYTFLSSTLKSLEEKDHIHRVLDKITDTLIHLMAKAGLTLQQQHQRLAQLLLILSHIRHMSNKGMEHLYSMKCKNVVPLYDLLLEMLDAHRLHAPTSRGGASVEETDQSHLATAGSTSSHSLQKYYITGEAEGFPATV

For `O=C1C2(Cl)C3(Cl)C4(Cl)C(Cl)(Cl)C5(Cl)C3(Cl)C1(Cl)C5(Cl)C24Cl` (stereo not given), the AC50 in test [1] is 9.11 µM (active); in test [2] it was 9.36 µM (active); in [3], 9.9 µM (active); in [4], 32.5 µM (active); in test [6], 9.39 µM (active). Further, the molecule was classed as inactive in test [5], in test [7] and in test [8].
As for `CCOP(=S)(OCC)SCSP(=S)(OCC)OCC`, the molecule was classed as inactive in test [1], in test [2], in test [4], in [5] and in [8]. Further, the values for the AC50 in [3], in test [6] and in [7] were 20 µM (active), 20 µM (active) and 11.8 µM (active), respectively.
As for `CC(=O)OC(c1ccccc1)C(Cl)(Cl)Cl` (stereo not given), the result in test [1], in test [2], in test [4], in [5], in [6] and in test [7] was inactive. In addition, in [8], the call was inactive. In addition, the concentration at half-maximal activity (AC50) in test [3] was 15 µM (active).
For the molecule `CC(C)(OO)c1ccccc1`, the molecule was classed as inactive in [1], in [2], in [3], in test [4], in test [5] and in [6]. Besides, the result in test [7] and in test [8] was inactive.
In the case of `O=C(OC1CCCCC1)c1ccccc1C(=O)OC1CCCCC1`, the AC50 in [9] is 20.5 µM (active); in [10] it was 10.1 µM (active).
Take `C=CC#N`: the result in test [9] and in test [10] was inactive.
In the case of `CC(=O)[O][Hg][c]1ccccc1`, the half-maximal activity concentration (AC50) in test [1] is 29.5 µM (active); in test [3] it was 1.13 µM (active); in test [5] it was 0.331 µM (active); in test [6] it was 0.844 µM (active); in test [7] it was 0.561 µM (active); in [8] it was 0.713 µM (active). For the same molecule, the molecule was classed as inactive in test [2] and in test [4].
Take `CCCCCCCCc1ccc(O)cc1`: the result in test [1], in test [2], in [5], in test [6], in test [7] and in test [8] was inactive. Besides, the AC50 in [3] was 12.7 µM (active); in [4] it was 20 µM (active).
Take `CC(C)(C)c1cc(O)ccc1O`: the molecule was classed as inactive in test [1], in test [2], in [4], in test [5], in test [7] and in [8]. Moreover, the AC50 in test [3] and in test [6] was 20 µM (active) throughout.
Take `COC(=O)Cc1ccccc1`: the call in test [1], in [2], in [3], in test [4], in test [5] and in test [6] was inactive. Further, the call in [7] and in test [8] was inactive.
As for `CCN1CCC2(CC1)COc1cc3c(cc12)N(C(=O)c1ccc(-c2ccc(-c4nnc(C)o4)cc2C)cc1)CC3`, the result in test [1], in test [2], in test [4], in test [5], in [7] and in test [8] was inactive. Also, the AC50 is 27.3 µM (active) in test [3] and 30.1 µM (active) in [6].
Consider `CC(C)(c1ccccc1)c1ccc(O)c(C(C)(C)c2ccccc2)c1`, for which the result in [1], in [2], in test [5], in test [6], in [7] and in test [8] was inactive. In addition, the AC50 in test [3] was 7.18 µM (active); in test [4], 20 µM (active).
For the molecule `CCC(C)(C)c1ccc(O)c(C(C)(C)CC)c1`, the molecule was classed as inactive in [1] and in [8]. Moreover, the concentration at half-maximal activity (AC50) is 20 µM (active) in test [2]; 7.93 µM (active) in test [3]; 32.6 µM (active) in test [4]; 8.12 µM (active) in [5]; 6.52 µM (active) in test [6]; 20 µM (active) in test [7].
In the case of `C=C(C)C(=O)[O][Sn]([CH2]CCC)([CH2]CCC)[CH2]CCC`, the AC50 in [1] is 3.11 µM (active); in test [3], 0.0833 µM (active); in [4], 20 µM (active); in test [6] it was 0.0933 µM (active); in [7], 2.81 µM (active); in [8] it was 0.0108 µM (active). For the same molecule, the molecule was called inactive in [2] and in [5].
As for `CC(C)(C)CC(C)(C)c1ccc(O)cc1`, the result in test [1], in test [2], in [3], in test [4], in test [5] and in [6] was inactive. Moreover, the molecule was classed as inactive in test [7] and in test [8].
On to `CCC(=O)C(CC(C)N(C)C)(c1ccccc1)c1ccccc1` (stereo not given), for which the AC50 in test [1] is 0.208 µM (active); in test [3] it was 26.2 µM (active); in test [8], 0.062 µM (active). The outcome in test [2], in [4], in test [5], in test [6] and in [7] was inactive.
Take `O=C(Nc1ccc2[nH]ccc2c1)c1cc2cc(F)ccc2n1Cc1cccc(F)c1`: the molecule was classed as inactive in test [1], in [2], in [3], in test [4], in [5] and in [6]. The outcome in test [7] and in test [8] was inactive.
For `ClC1(Cl)C2(Cl)C3(Cl)C4(Cl)C(Cl)(Cl)C5(Cl)C3(Cl)C1(Cl)C5(Cl)C24Cl` (stereo not given), the molecule was classed as inactive in test [1], in [2], in [3], in test [4], in [5] and in test [6]. In addition, the result in test [7] and in test [8] was inactive.
As to `C[C@]12CCC(=O)C[C@@H]1CC[C@@H]1[C@@H]2CC[C@]2(C)[C@@H](O)CC[C@@H]12`, the molecule was called inactive in test [1], in test [2], in test [5], in test [6], in test [7] and in [8]. For the same molecule, the AC50 in test [3] is 30.5 µM (active); in test [4] it was 31.1 µM (active).
Regarding `O=C(O)C(Cl)(Cl)Cl`, the molecule was classed as inactive in test [1], in test [2], in test [3], in [4], in test [5] and in test [6]. Besides, the call in test [7] was inactive.
On to `O=C(O)C(F)(F)C(F)(F)C(F)(F)C(F)(F)C(F)(F)C(F)(F)C(F)(F)C(F)(F)C(F)(F)C(F)(F)F`, for which the AC50 in test [1] is 20 µM (active); in test [2] it was 5.97 µM (active). For the same molecule, the molecule was classed as inactive in test [3], in test [4], in test [5], in test [6], in test [7] and in test [8].
